Assay results taken from the supplement of paper PMC12636033.
± gives the standard deviation of the averaged measurements. Whole data set: some 33,000 sequences, median “E-score (rank enrichment, -0.5 to 0.5)” near -0.0028, cut for the highest 2% near 0.23. This is one part of a sample in which the highest values are shown more often than they occur.

Test system: 2Sb-muMax20 (muMax20 with two 1,3-bis(methyl)benzene Cys staples, A13C/A17C and Q88C/A92C, C-terminal Lys)
Experiment: PBM 8-mer E-score (E-score (rank enrichment, -0.5 to 0.5)); higher = stronger preferential binding
Method: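 Protein binding microarray (universal PBM chip covering all 10-mers in fixed probe flanks) with chemically synthesized human Max(13-93) bHLH-LZ analogs (not full-length Max) bearing noncanonical residues (hArg, Tha, Aib, Nle at 65) and aromatic Cys staples. Read-out per 8-mer (and its reverse complement): E-score (rank-based enrichment, -0.5 to 0.5) and Z-score of median probe intensity.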

| Sequence | PBM 8-mer E-score |
| --- | --- |
| AAGGCACG | 0.076 ± 0.023 |
| CAAAACTA | 0.062 ± 0.059 |
| AGACGTAC | -0.0467 ± 0.078 |
| TGAAGTAA | 0.1 ± 0.05 |
| AGCGCAGA | -0.126 ± 0.074 |
| GACCCCTC | 0.0964 ± 0.036 |
| CACATTAG | -0.00967 ± 0.014 |
| ACATGTTA | 0.2525 ± 0.0013 |
| AATCCCAA | 0.158 ± 0.025 |
| AGCGAGGA | -0.0458 ± 0.014 |
| ACACTGCA | -0.0884 ± 0.039 |
| AATTGAAT | 0.229 ± 0.021 |
| CTTAACTC | 0.0502 ± 0.01 |
| TCACGAGA | -0.0563 ± 0.015 |
| CATCGGAC | -0.165 ± 0.033 |
| ACTATATA | 0.285 ± 0.058 |
| CAAGGTTA | -0.0419 ± 0.083 |
| CCATTTTA | 0.0822 ± 0.0077 |
| CTACATTC | 0.0832 ± 0.066 |
| ATATTTAA | 0.256 ± 0.024 |
| CGTAGAAA | -0.0374 ± 0.016 |
| ACTTAGAA | -0.02 ± 0.04 |
| GTTGTCTA | -0.0541 ± 0.029 |
| ACGTGGCA | 0.114 ± 0.049 |
| ATATGGCG | 0.123 ± 0.007 |

| Sequence | PBM 8-mer E-score |
| --- | --- |
| CACACCTA | 0.251 ± 0.023 |
| CCACCCTA | 0.189 ± 0.0062 |
| CTAATCAA | 0.277 ± 0.014 |
| CGTGCCCC | 0.0242 ± 0.014 |
| AAACATAT | 0.247 ± 0.042 |
| TCTCCGCA | -0.148 ± 0.043 |
| AGTGGGGC | 0.0302 ± 0.058 |
| AAGTTTAG | 0.193 ± 0.079 |
| GTAAGGGA | -0.0384 ± 0.016 |
| GACCTGGA | -0.164 ± 0.035 |
| GACGTGAA | -0.272 ± 0.011 |
| ATCTCCAA | 0.107 ± 0.026 |
| GTATAAAC | 0.186 ± 0.0026 |
| CCGCCCCA | 0.349 ± 0.038 |
| ATTTTATA | 0.206 ± 0.038 |
| CTTCTTGC | -0.076 ± 0.029 |
| TCGCCCCA | 0.24 ± 0.018 |
| AGCCTGCC | -0.0253 ± 0.013 |
| ATGAGGTG | 0.103 ± 0.034 |
| CATACGTC | -0.00541 ± 0.00038 |
| TATATATA | 0.326 ± 0.048 |
| ACGGACTG | -0.167 ± 0.011 |
| CATTGGGG | 0.255 ± 0.038 |
| GAGACGCA | 0.0251 ± 0.025 |
| AGATCCCA | -0.0112 ± 0.031 |

| Sequence | PBM 8-mer E-score |
| --- | --- |
| TCCCATAA | 0.0657 ± 0.052 |
| AAAACGAG | -0.00059 ± 0.034 |
| GCGGAAGA | -0.0695 ± 0.055 |
| AATATTTA | 0.201 ± 0.0076 |
| GCCCCTAA | 0.245 ± 0.038 |
| ATATTTAC | 0.22 ± 0.028 |
| GGCCACAC | -0.0997 ± 0.082 |
| CACCCCCA | -0.148 ± 0.025 |
| ACATGTCG | 0.166 ± 0.058 |
| ATATGAAA | 0.268 ± 0.017 |
| AAGGCCGA | -0.0488 ± 0.013 |
| GCCCAGGA | -0.14 ± 0.058 |
| AACCCACT | 0.059 ± 0.037 |
| CAGGTCCG | -0.237 ± 0.054 |
| CGTCCACC | -0.0444 ± 0.07 |
| CAACTCAG | -0.162 ± 0.038 |
| GTGCTAAC | -0.0619 ± 0.0065 |
| ATTGGGGG | 0.0136 ± 0.03 |
| CCAGATCG | -0.185 ± 0.061 |
| ATTACCCA | 0.2414 ± 0.0019 |
| GCCGCCCA | -0.145 ± 0.07 |
| CAGGCAGC | -0.163 ± 0.015 |
| AATCACAA | 0.166 ± 0.021 |
| CGATATAA | 0.262 ± 0.066 |
| ATACAAGA | -0.044 ± 0.011 |

| Sequence | PBM 8-mer E-score |
| --- | --- |
| AATATGAA | 0.271 ± 0.004 |
| ACCAACTA | 0.0506 ± 0.082 |
| ACTACACG | 0.0218 ± 0.034 |
| CTTGTATA | 0.164 ± 0.018 |
| CCACATCC | 0.00851 ± 0.069 |
| ATAAAGCG | 0.0637 ± 0.015 |
| AGTAACCC | 0.0955 ± 0.019 |
| AAGATCTA | -0.0269 ± 0.015 |
| CGGGGTAA | 0.19 ± 0.055 |
| GTCCCCAA | 0.0368 ± 0.035 |
| ATAATAGA | 0.087 ± 0.027 |
| ACTAATAG | 0.261 ± 0.027 |
| GGTGTCCA | 0.00348 ± 0.039 |
| AATTCCCA | 0.251 ± 0.056 |
| TAGGGGCA | 0.267 ± 0.013 |
| CCACTCAA | 0.199 ± 0.032 |
| CACACCAC | 0.0993 ± 0.072 |
| CTTAATAC | 0.244 ± 0.042 |
| CGCCTCAA | 0.0117 ± 0.0089 |
| CCTGACCC | -0.146 ± 0.077 |
| ATATATGC | 0.196 ± 0.029 |
| CCGTAACC | -0.243 ± 0.07 |
| ATATTCCC | 0.159 ± 0.065 |
| AGCGAACC | -0.0262 ± 0.033 |
| GGGAATGA | 0.322 ± 0.017 |

| Sequence | PBM 8-mer E-score |
| --- | --- |
| ACCCCCAT | -0.188 ± 0.066 |
| GTAGGGGA | 0.24 ± 0.067 |
| CTTTATCC | 0.0138 ± 0.00086 |
| CAGATGGG | -0.06 ± 0.043 |
| GCCCGAAC | -0.0411 ± 0.062 |
| ACCTCCGG | -0.194 ± 0.037 |
| AACATAAC | 0.202 ± 0.012 |
| GAGGACGA | -0.0985 ± 0.014 |
| TAGACAAA | 0.053 ± 0.034 |
| AGGGATTA | -0.0189 ± 0.016 |
| AACCATAA | 0.13 ± 0.018 |
| CATTATGG | 0.0682 ± 0.009 |
| ACTACTAC | 0.0819 ± 0.046 |
| CTCCTTGC | -0.0809 ± 0.064 |
| AACAAGCT | 0.0609 ± 0.024 |
| CGTTCTAC | 0.0207 ± 0.027 |
| GTCGCGAC | 0.291 ± 0.0036 |
| ATGAGGGA | 0.191 ± 0.062 |
| CCTTCACG | -0.013 ± 0.075 |
| AGCCCACG | 0.0705 ± 0.024 |
| ATAACCTG | 0.113 ± 0.024 |
| AACCATTA | 0.276 ± 0.005 |
| AACCATTG | -0.163 ± 0.044 |
| ATCCCCCC | -0.321 ± 0.063 |
| CGGAATGC | -0.00566 ± 0.015 |

| Sequence | PBM 8-mer E-score |
| --- | --- |
| AATGCAAG | 0.134 ± 0.016 |
| ATATTAAC | 0.22 ± 0.076 |
| ACGCATAT | 0.246 ± 0.0099 |
| CCCCGCCC | 0.355 ± 0.037 |
| GCCCCTCA | -0.0171 ± 0.064 |
| ACGTGTGA | 0.0598 ± 0.014 |
| ATTAACAA | 0.154 ± 0.00047 |
| ACCAATTC | -0.0487 ± 0.032 |
| AATCCGCA | -0.0479 ± 0.02 |
| ATAAGTAC | 0.236 ± 0.016 |
| CGTGGAGA | 0.0751 ± 0.065 |
| CTGCATTA | 0.0983 ± 0.0036 |
| ATTGGCAA | 0.105 ± 0.047 |
| CACGCGGG | 0.115 ± 0.007 |
| AACATAAA | 0.145 ± 0.0096 |
| ACGAAGAA | 0.2404 ± 0.0017 |
| ACGGAAGA | -0.0282 ± 0.0086 |
| GGGCGGAA | 0.111 ± 0.07 |
| AAATACAA | 0.0975 ± 0.074 |
| CCATGGGA | 0.123 ± 0.019 |
| AGAAGTAA | 0.141 ± 0.011 |
| CTCTCCAG | -0.198 ± 0.013 |
| GATCCCCA | 0.153 ± 0.12 |
| ATGTAGTA | 0.268 ± 0.012 |
| GGTATTTA | 0.118 ± 0.052 |

| Sequence | PBM 8-mer E-score |
| --- | --- |
| CTTGTTTC | 0.169 ± 0.026 |
| CCAATTAA | 0.159 ± 0.045 |
| GTCCCCTA | 0.093 ± 0.011 |
| CCCGACAC | -0.0833 ± 0.071 |
| CATTCATA | 0.264 ± 0.046 |
| ACGATAAA | 0.014 ± 0.017 |
| ACGTGTAT | 0.35 ± 0.016 |
| GATGCGAC | 0.0229 ± 0.095 |
| ACATGTAC | 0.309 ± 0.014 |
| CAATTGGG | 0.233 ± 0.044 |
| CCTCCACC | 0.0772 ± 0.089 |
| GTGCCCGA | -0.169 ± 0.03 |
| GACAATGC | 0.0134 ± 0.02 |
| GCCCCATA | 0.356 ± 0.039 |
| AGCGGTAA | -0.128 ± 0.0078 |
| GCTGGCGA | -0.207 ± 0.015 |
| CGTAATAG | 0.168 ± 0.063 |
| ACTAGTAT | 0.201 ± 0.067 |
| AGATAACG | 0.259 ± 0.041 |
| AACGAGGA | 0.239 ± 0.015 |
| CATCCTGG | -0.145 ± 0.035 |
| CAGGAGTC | -0.0911 ± 0.039 |
